# Source: PubChem BioAssay (National Center for Advancing Translational Sciences (NCATS))
# AmpC inh detg – inhibitors of E. coli AmpC beta-lactamase with detergent | P00811 | AmpC hydrolysis of nitrocefin, absorbance 480 nm, 0.01% Triton | Potency, µM (top dose mostly 114 µM), without a hit: at the highest dose activity change, negative = inhibition, most hits filed as inhibitors | hit rate 0.041% among 370,000 | AID 485294;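 note: potency is the fitted concentration of half-maximal effect; 0% = no-compound wells and -100% = no-enzyme wells; nearly all actives have a fitted effect of over 25% in size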
# Target sequence (P00811 whole entry, looked up): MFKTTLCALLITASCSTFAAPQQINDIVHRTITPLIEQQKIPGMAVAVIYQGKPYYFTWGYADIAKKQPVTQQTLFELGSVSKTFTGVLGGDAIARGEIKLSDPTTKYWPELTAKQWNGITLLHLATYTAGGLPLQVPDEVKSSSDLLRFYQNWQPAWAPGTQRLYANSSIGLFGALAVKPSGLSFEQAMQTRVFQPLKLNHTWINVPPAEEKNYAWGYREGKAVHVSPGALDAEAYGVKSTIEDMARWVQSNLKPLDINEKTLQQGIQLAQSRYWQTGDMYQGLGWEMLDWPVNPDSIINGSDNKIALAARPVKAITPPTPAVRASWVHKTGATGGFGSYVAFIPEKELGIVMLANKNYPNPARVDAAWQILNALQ
#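 20 mM phosphate pH 7.0 + 0.01% (detergent screen) or 0.0001% Triton X-100; 5.3 nM AmpC reagent; cpd preinc 15 min RT; nitrocefin (800 uM stock) to start; A480 q20 s × 4 min; Activity was normalised to no-enzyme and no-compound control wells.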
# Shiga toxin inh – blocks Shiga toxin action in Vero cells; Vero cells, Shiga toxin protein synthesis inhibition reporter; inhibition, % at 38.7 µM; hit rate 9.2% among 290,000; in the data active = inhibition mostly above about 28%, no sharp cut-off; inactive = mostly below about 43%; note: 0% is about no effect
# NS1 inh – influenza NS1 inhibition | hit rate 0.4% among 270,000 | AID 2326 | Potency, µM (doses to about 46.1 µM), for the others: at the top dose activity, positive = more growth; calls by dose curve; note: potency is the fitted concentration of half-maximal effect; actives are rising curves; nearly all actives have a fitted effect of over 50% in size
#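 Recovery from NS1-induced slow growth read by OD600 in budding yeast switched to galactose assay medium (pH 6.0, -URA) at 1:100 dilution. Compound 23 nl per well; the matching strain lacking NS1 serves as control.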
# CHX counter – counter-screen hit for Shiga toxin inhibitors, cycloheximide; cell reporter, cycloheximide protein synthesis inhibition counterscreen; max response, %; hit rate 12% among 300,000; AID 2314; in the data active = max response mostly above about 13%, no sharp cut-off; inactive = mostly below about 14%; note: read at 38.3 µM for the half of the compounds with a filed dose; 0% is about no effect
# AmpC inh no detg – blocks E. coli AmpC beta-lactamase in detergent-free assay; AmpC nitrocefin hydrolysis, absorbance 480 nm, 0.0001% Triton; Potency, µM (doses to about 57.1 µM), for inactives: top-dose activity change, negative = inhibition, usual class: inhibitors; hit rate 0.52% among 330,000; AID 485341;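 note: potency is the fitted concentration of half-maximal effect; plate controls were no compound for no effect and no enzyme for full effect; nearly all actives have a fitted effect of over 20% in size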
#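 AmpC (5.3 nM in the dispensed reagent) in 20 mM phosphate pH 7.0 with 0.01% (detergent screen) or 0.0001% Triton X-100 was preincubated with compounds for 15 min at room temperature. Nitrocefin was then added from an 800 uM solution, and hydrolysis was followed at 480 nm.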
# * marks the source's active call; other numbers are inactive results; ? = inconclusive; . = no result given; [ ] = dose if it differs, or a comment. The entries come from a sample that favours hits as a whole. Unless noted, calls come from the whole dose curve; as a rule, active = well fitted curve in the direction sought with a large enough effect; inconclusive = small, poorly fitted or top-dose-only effect, or another doubt; inactive = no such curve, though single readings can be large; an effect the other way counts as inactive or inconclusive.
SMILES,AmpC inh detg,Shiga toxin inh,NS1 inh,CHX counter,AmpC inh no detg
O=c1c(-c2ccc(O)cc2O)coc2cc(O)cc(O)c12,8.6%,6.1,0.6%,1.9,-32.1%
O=C(Nc1ccc(NC(=O)c2cccs2)cc1Cl)c1ccco1,0.3%,95.6*,.,38.0*,-21.8%
COc1ccc(S(=O)(=O)N2CCN(CC(=O)N3CCc4ccccc4C3)CC2)cc1OC,0.9%,.,.,.,141.4%
CCOc1ccc(C(=O)CCc2nc3ccccc3s2)cc1,-5.7%,62.1*,-63.6%,22.1*,2.6%
CC(C)NC(=O)CCCc1cn(C)c2ccccc12,-8.8%,1.1,-18.5%,-3.5,0.7%
Cc1ccccc1N1C(=O)CC(Nc2ccc3c(c2)OCO3)C1=O (stereo unspecified),6.8%,21.9,8.1%,-0.8,-11.4%
CC(=O)Nc1ccc(/C=C/c2ccc3c([N+](=O)[O-])cccc3n2)cc1,7.0%,69.6*,.,32.9*,-2.4%
Cn1c(C2=C(O)CN(Cc3ccccc3)C2=N)[n+](C)c2ccccc21,-5.2%,50.0,.,15.2,-16.6%
Cc1cc(Nc2ccc(C)c(C)c2)n2nc(C)nc2n1,?,13.7,?,-3.3,-94.3%
NC(=O)COC(=O)c1c2c(nc3ccccc13)CCCCC2,4.1%,-22.8,.,6.8,-3.9%
Cc1cc(C)c2c(N)c(C(=O)Nc3ccc(C)c(C)c3)sc2n1,-7.5%,123.7*,-8.2%,32.9*,23.2%
Nc1nc(-c2cccnc2)nc2sc3c(c12)CCCC3,6.5%,89.5,-36.0%,30.6*,41.6%
OC[C@@H]1O[C@@H](n2cnc3c(SCc4ccccc4)ncnc32)[C@@H](O)[C@H]1O,.,.,-5.6%,.,.
O=C(CSc1ncccc1-c1nc2ccccc2[nH]1)Nc1ccc2c(c1)OCCO2,-12.5%,91.8*,15.7%,67.7*,-22.6%
Cc1cc(NC(=O)Cc2ccccc2)no1,-17.5%,-11.1,-8.8%,-1.2,-11.4%
O=C(NCc1ccc(F)cc1)Nc1cccc(Cl)c1,-1.6%,62.4*,.,27.9*,-32.1%
COc1cc(CNC(=O)c2sc3ncccc3c2-n2cccc2)cc(OC)c1OC,20.9%,.,.,.,.
COc1ccc(CCNC(=O)c2cccc(Nc3nc4ccccc4nc3-n3nc(C)cc3C)c2)cc1OC,-6.0%,.,.,.,.
COc1ccc(CCN(C)CCCN2CCc3cc(OC)c(OC)cc3CC2=O)cc1OC,.,-4.8,.,3.5,.
Cc1cccc(Nc2nc(Nc3cccc(C)c3)nc(N3CCOCC3)n2)c1,11.9%,.,.,.,.
CSc1nncc(-c2ccccc2)n1,2.0%,10.9,.,18.6,-20.1%
Cn1nnnc1SCc1ccccc1F,-9.2%,-6.3,5.1%,-0.4,-10.5%
COc1ccc(/C=C/C(=O)Oc2cc(O)cc(O)c2)cc1,?,35.1*,4.6%,21.5*,-52.9%
CCOC(=O)c1c(C)[nH]c(N=Nc2cc(C(=O)O)cc(C(=O)O)c2)c1C,-12.6%,-4.6,12.1%,-2.7,-27.3%
O=C(Nc1ccc(C(=O)Oc2ccccc2)c(O)c1)c1ccco1,-11.8%,131.1*,-52.7%,54.6*,-18.1%
SMILES,AmpC inh detg,Shiga toxin inh,NS1 inh,CHX counter,AmpC inh no detg
COC(=O)c1ccccc1NC(=O)Cn1nnc(-c2ccc(OC)cc2)n1,?,-1.9,2.8%,-2.2,-23.8%
CCc1ccccc1NC(=O)Nc1cc(C(=O)NCc2ccc(C)cc2)ccc1N1CCCC1,11.6%,.,.,.,.
COc1cc(Cl)cc(/C=C/c2ccc3ccccc3n2)c1OC(C)=O,-5.1%,97.3*,-3.2%,83.6*,23.9%
Cc1ccc(O)c(N=CC2=C(O)c3ccccc3C2=O)c1,?,108.5*,-5.2%,32.6*,-46.4%
O=C(NC(=S)Nc1ccc(Br)cn1)c1cccs1,7.3%,104.8*,.,69.1*,-14.5%
Cn1cc(CC(=O)NCc2ccc(F)cc2)c2ccccc21,16.4%,5.9,-1.8%,12.2*,-2.7%
CCOC(=O)c1[nH]c(C)c(CCC(=O)Nc2ccc(N(CC)CC)cc2C)c1C,22.7%,.,.,.,.
Cn1c(SCc2ccccc2F)nnc1-c1ccccn1,-0.9%,108.8*,-3.6%,43.9*,-3.9%[2.29 µM]
COc1ccc(C(=O)NNC(=O)c2ccc(C(C)(C)C)cc2)cc1,?,-3.2,.,-6.9,-21.4%
O=C(COC(=O)c1cccs1)c1ccccc1,-13.5%,78.2*,-4.7%,42.1*,-12.5%
CCC(C)(C)NC(=O)Cc1ccc(Cl)cc1,2.5%,28.5,5.7%,24.6*,1.2%
O=C(CSc1nnc(-c2ccco2)o1)N1CCCCC1,-0.1%,66.2*,6.0%,25.5*,-11.0%
CCCn1cnc2cc(NCc3cccc(OC)c3O)ccc21,-10.1%,126.1*,-78.8%,37.3*,-11.4%
N#C/C(=C\c1ccc(F)cc1)C(=O)Nc1ccccn1,-0.6%,-6.5,0.8%,-2.3,-11.8%
C/C(=N\Nc1ccc(C(=O)O)cc1)c1ccc(Cl)s1,0.2%,61.6*,-19.0%,40.3*,-49.7%
CCOc1ccc(N(CC(=O)Nc2ccccc2OC)S(C)(=O)=O)cc1,-10.5%,14.0,0.7%,9.2,31.9%
Cc1ccc(NC(=O)C2CCN(c3nc4ccccc4nc3C(F)(F)F)CC2)cc1F,5.2%,.,.,.,.
O=C(NCc1cccnc1)c1noc2c1CCCC2,1.3%,17.5,3.4%,-0.6,-13.4%
Cc1ccnc(NC(=O)c2c(O)c3ccccc3n(C)c2=O)c1,-10.6%,71.2*,4.7%,50.6*,-16.4%
CCc1ccc(-c2nnn(CCC(=O)OC)n2)cc1,0.9%,48.4,3.6%,19.4*,3.6%
S=C(NCCc1ccccc1)N1CCN(Cc2ccccc2)CC1,-9.3%,27.0,9.5%,30.5*,24.3%
CCCOc1ccc(C(=O)Nc2ccc(N(C)C)cc2)cc1,8.5%,140.7*,13.1%,47.4*,-23.3%
O=C(Nc1ccc(Cl)c(NC(=O)c2cccs2)c1)c1ccco1,9.2%,-11.5,-60.7%,6.7,-21.8%
N#Cc1cnc(Nc2ccc(F)cc2)nc1N,-2.6%,33.4,-2.5%,24.1*,-11.0%
N#CC1(NC(=O)CSc2nnc3n2CCCCC3)CCCCC1,.,.,.,.,-5.9%
SMILES,AmpC inh detg,Shiga toxin inh,NS1 inh,CHX counter,AmpC inh no detg
O=C(c1cc(-c2cccc(Cl)c2)on1)N1CCOCC1,-11.8%,137.0*,-9.9%,25.1*,-0.4%
O=S(=O)(NC1CCCCC1)c1ccc(Cl)nc1,?,-8.8,-4.3%,0.7,-16.5%
CCC(=O)N=c1sc2ccccc2n1-c1ccccc1,-3.5%,29.5,3.0%,-2.4,-2.0%
Cc1ccc(Nc2ncnc3c2cnn3-c2ccccc2)c(C)c1,-1.5%,.,.,.,.
CCc1sc(C(=O)Nc2nccs2)cc1C,-1.1%,55.5*,-68.6%,57.2*,-36.3%
CC(=O)N/C(=N\c1nc(C)cc(C)n1)Nc1ccc2ccccc2c1,5.5%,125.3*,13.2%,39.5*,-23.2%
CC1(C)C(=O)OC(c2ccccc2)C2(CCCC2)C1=O (stereo unspecified),0.6%,-23.4,-7.1%,3.2,4.2%
Cc1cc(C)c2c(c1)/C(=N/NC(=O)c1cc(C)oc1C)CCC2,6.1%,25.7,2.9%,36.0*,-19.7%
CC(=O)N1CCc2cc(S(=O)(=O)CCC(=O)N3CCN(c4cccc(C)c4C)CC3)ccc21,2.7%,.,.,.,.
CCn1c2c(c(=O)n3ncc(C(=O)N4CCN(c5ccc(Cl)cc5)CC4)c13)CN(Cc1ccc(OC)cc1)CC2,3.5%,.,.,.,.
